Screening data (PubChem)
This is a sample that favours compounds with a hit; in the whole collection about 3.4% have one here.
TRPM1 prom inh: inhibitors of MITF-driven TRPM1 promoter in melanoma cells; SK-MEL-5 TRPM1 promoter luciferase, 24 h; inhibition, % at 12.5 µM; 0.83% of 330,000 active;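 active = mean inhibition across replicates of 60% or more, whatever share of single replicates reaches that level; inconclusive = some that reach 60%, reason not given; inactive = mean inhibition across replicates below 60%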
HIF-2a block: inhibitors of HIF-2a; inhibition, % at 18.8 µM; 0.72% of 360,000 active; 786-0 RCC cells HIF-2a reporter, luciferase luminescence, overnight;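 active = inhibition of the luminescence signal of 40% or more relative to plate controls, in a single-dose primary screen at 18.75 µM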
TWEAK Fn14 block: inhibitors of TWEAK-Fn14 interaction signaling. AID 1159606. TWEAK-stimulated Fn14 reporter cells, luciferase luminescence, 8 h. 2% of 360,000 active. inhibition, % at 10 µM; in the data active = inhibition above about 50%
LMP1 NFkB inh: inhibitors of Epstein-Barr LMP1-induced NF-kappaB reporter; LMP1-induced NF-kappaB luciferase reporter cells, luminescence; inhibition, % at 12.5 µM; 0.69% of 350,000 active; AID 504558; in the data active = inhibition above about 41%; inconclusive = no clear call, values can overlap the other calls
Shn3 3UTR inh: inhibitors of Schnurri-3 3'UTR reporter in osteoblasts; Clone20 osteoblast Shn3 3'UTR firefly luciferase, 24 h; inhibition, % at 12.5 µM; 0.52% of 360,000 active;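 active = mean inhibition of at least 75% with every replicate also reaching 75%; inconclusive = mean inhibition at least 75% but some replicate below; inactive = mean inhibition below 75%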
TROY NFkB inh: TROY signaling inhibition | 0.98% of 360,000 active | Q293 LMP1-TROYcd NF-kB luciferase reporter, 4 h | inhibition, % at 10 µM;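 active = compounds whose plate-normalised and pattern-corrected inhibition of the luciferase reporter signal at the single screening dose is 50% or more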
Each line names hits and unclear results; the compound was inactive in the other large screens.

COc1ccc(OC)c(NC(=O)Nc2cccnc2)c1	TWEAK Fn14 block 52.5
O=C(c1cc(Cl)cc(Cl)c1)N1CCC(=O)N([C@H](COCc2ccccc2)Cc2ccccc2)CC1	none (no result: TRPM1 prom inh, LMP1 NFkB inh, Shn3 3UTR inh)
COc1cccc(-c2ccc3c(c2)O[C@@H](CN(C)Cc2cncnc2)[C@@H](C)CN([C@H](C)CO)S3(=O)=O)c1	none (no result: TRPM1 prom inh)
CSC[C@H]1CN(c2ccccc2)C(=O)[C@@H]1CC(=O)Nc1ccc(Br)cc1	none (no result: TRPM1 prom inh)
CCOc1cc(N2CCOCC2)c(OCC)cc1NC(=O)c1cc(-c2ccco2)nc2ccccc12	Shn3 3UTR inh 92.3
COCC(=O)N1C[C@H]2CON(C)[C@H]2C[C@H]1c1cccc(-c2ccccc2)c1	none (no result: TRPM1 prom inh)
CC(C)C[C@H]1CN=C(N(C)C)N1CC1CCCCCC1	Shn3 3UTR inh 87
COc1ccc(C(=O)Cn2c(NCCCO)nc3ccccc32)cc1	none (no result: TRPM1 prom inh)
Cc1nc(SCC(=O)N2CCOCC2)c2c(C)c(C)sc2n1	none
Cc1ccccc1NNC(=O)C(=O)NNc1ccccc1C	none
O=C(Nc1ccc2c(c1)OCCO2)C1CCCN(S(=O)(=O)Cc2ccccc2)C1 (centres undefined)	TWEAK Fn14 block 54.2
O=Nc1ccc(NO)c2ccccc12	TWEAK Fn14 block 70.8 (no result: TRPM1 prom inh)
Cc1ccc(Sc2ncccc2NC(=O)c2ccccc2Cl)cc1	none
Cc1cc(C(=O)COC(=O)c2ccc3c(c2)OCO3)c(C)n1CC1CCCO1 (centres undefined)	TWEAK Fn14 block 58.3, TROY NFkB inh 76.6
COc1ccc(N(C)C(=O)c2cc3c(s2)-c2ccccc2OC3)c(OC)c1	none
O=S(=O)(c1ccc(-c2csc(Nc3ccc(F)cc3)n2)cc1)N1CCCC1	none
CN(C)CCCNc1cc(-c2ccccc2)nc2cc(-c3cccc(F)c3)nn12	TRPM1 prom inh 63
CCCOc1cc(N(CC)CC)ccc1/C=C(/C#N)c1nc2ccc(C)cc2[nH]1	none
CC(C)Nc1nnc(SCC(=O)Nc2ccc3c(c2)C(=O)c2ccccc2C3=O)s1	TWEAK Fn14 block 58.5
CCN(CC)S(=O)(=O)c1ccc(/C=C/C(=O)Nc2ccc(F)cc2F)cc1	TWEAK Fn14 block 76
O=C(Nc1ccc2c(c1)OCO2)NC1(C(F)(F)F)Oc2ccccc2O1	none
Cn1nnnc1Sc1ncnc2scc(-c3ccccc3)c12	HIF-2a block 60
Cc1ccc(/C=N/Nc2ccc3ccccc3n2)o1	TWEAK Fn14 block 86
O=C(CSc1cn(CCNC(=O)c2ccc3ccccc3c2)c2ccccc12)NCc1ccco1	TWEAK Fn14 block 59.9 (no result: TRPM1 prom inh)
Cc1cc(C(C#N)c2ccc(Cl)cc2)c(Cl)cc1NC(=O)c1cc(I)cc(I)c1O (centres undefined)	TROY NFkB inh 69.6
Nc1c(Br)cc2c(c1Br)C(O)c1ccccc1-2 (centres undefined)	Shn3 3UTR inh 94
O=C(N/N=C/c1ccc([N+](=O)[O-])o1)c1ccncc1	none (no result: TRPM1 prom inh, LMP1 NFkB inh)
O=C(CN1C(=O)COc2ccccc21)Nc1ccc(N2CCOCC2)cc1	none
O=C(Nc1nc(-c2ccc3c(c2)OCCO3)cs1)c1ccc(Br)o1	TROY NFkB inh 55 (no result: TRPM1 prom inh)
c1cncc(-c2nnc(SCc3nc4ccccc4[nH]3)o2)c1	TROY NFkB inh 74.2
COc1cc(/C=N/Nc2nc(N3CCCC3)nc(N3CCCC3)n2)ccc1O	none
O=C(Nc1ccncc1)c1ccc(NS(=O)(=O)c2ccc3[nH]c(=O)[nH]c3c2)cc1	none
Nc1nc(-c2ccccc2)nc2nonc12	none (no result: TRPM1 prom inh)
O=C(c1ccccc1)c1ccccc1N1C(=O)C=CC1=O	Shn3 3UTR inh 93.0
CC(Sc1nnc(-c2ccccc2)c(-c2ccccc2)n1)C(=O)NCC1CCCO1 (centres undefined)	none
COc1ccc(NC2=C(C(C)=O)C(c3ccc(OC)c(OC)c3)C(C(C)=O)C(C)(O)C2)cc1 (centres undefined)	TWEAK Fn14 block 53.7
O=C(NCCc1ccccc1)c1ccccc1Cl	TWEAK Fn14 block 78.5, LMP1 NFkB inh 45.6
COc1ccc(C(=O)c2[nH]c(N)c(C(=O)NCCc3c[nH]c4ccccc34)c2-c2c(F)cccc2Cl)cc1	TWEAK Fn14 block 54.5 (no result: TRPM1 prom inh, LMP1 NFkB inh, Shn3 3UTR inh)
O=C(COC(=O)c1cccc(N2C(=O)C3CC=CCC3C2=O)c1)c1ccccc1 (centres undefined)	none
O=C(O)c1cccc(N2C(=O)/C(=C/c3ccc([N+](=O)[O-])cc3)C=C2c2ccccc2)c1	HIF-2a block 57, TWEAK Fn14 block 52
O=S(=O)(Nc1cccc(-c2ccc3nncn3n2)c1)c1cc(F)ccc1F	none
COc1cccc(/C=C2\SC(=S)N(CCCC(=O)N3CCCCC3)C2=O)c1	HIF-2a block 67
Cn1c(C(=O)N2CCN(c3nc4ccccc4s3)CC2)cc2sccc21	none
Cc1ccc(-c2nnc(SCC(=O)Nc3ccc4c(c3)oc3ccccc34)n2C)c(Cl)c1	TWEAK Fn14 block 67
O=C(NNC(=O)C1CCN(S(=O)(=O)c2ccc(Cl)cc2)CC1)c1ccccc1O	Shn3 3UTR inh 87
COc1ccccc1-c1nnc(SCC(=O)NNC(=O)c2ccccc2F)n1C	none
Nc1nc2c(ncn2[C@@H]2O[C@H](CNS(=O)(=O)c3cccnc3)[C@@H](O)[C@H]2O)c(=O)[nH]1	none (no result: TRPM1 prom inh, LMP1 NFkB inh)
CCNc1nc(NC(C)CC)nc(Oc2ccc(=O)[nH]n2)n1 (centres undefined)	TWEAK Fn14 block 86.7
CN(C)S(=O)(=O)c1cccc(NC(=S)Nc2cccc3cnccc23)c1	TWEAK Fn14 block 72.8
CN1c2ccccc2C(C)(C)[C@]12C=Cc1cc(O)ccc1O2	TWEAK Fn14 block 101.8, Shn3 3UTR inh 86.7
Cc1ccc(-c2cc3c(nn2)-c2ccccc2C3=O)cc1	TRPM1 prom inh 78, TWEAK Fn14 block 96, LMP1 NFkB inh 65, TROY NFkB inh 75
CCc1nc2ccc(C(=O)NCCCN3CCCC3=O)cn2c1N(C)CCC(C)C	none (no result: TRPM1 prom inh, LMP1 NFkB inh)
O=C(/C=C/c1ccc2c(c1)OCO2)Nc1nncs1	none (no result: TRPM1 prom inh, LMP1 NFkB inh)
COc1ccc(S(=O)(=O)N(C)c2ccc(C(=O)Nc3cccnc3)cc2)cc1	none
Cc1cc(C2CCCCC2)n(O)c(=O)c1	TRPM1 prom inh 78
COc1ccccc1C/C(N)=N/OC(=O)c1cccc([N+](=O)[O-])c1C	TWEAK Fn14 block 90
O=C(Nc1ccc2c(c1)OCCO2)Nc1ccc2c(c1)OCO2	TWEAK Fn14 block 51
CC(=O)Nc1ccc(S(=O)(=O)N2CCC(NC(=O)C(Cc3ccc(C)cc3)NC(C)=O)CC2)cc1 (centres undefined)	none
COc1ccc(NC(=O)CSc2nnc(-c3ccccc3)n2N)cc1	none
O=[N+]([O-])c1ccc(NN=Cc2cccc(O)c2)nc1	none
O=C(NNS(=O)(=O)c1ccc([N+](=O)[O-])cc1)C(=O)Nc1cccc(C(=O)O)c1	none
O=C(O)c1cccc(Nc2ccnc(Nc3cccc(C(=O)O)c3)n2)c1	LMP1 NFkB inh 58
Cc1ccc(NC(=O)c2cnccn2)cc1S(=O)(=O)N1CCCCCC1	none
CCOC(=O)CSc1nnc(-c2c[nH]c3ccccc23)o1	none
